Screen size: about 310,000 compounds; about 14,000 (4.5%) showed an effect of 50% or more. Effects have a minus sign here. This excerpt belongs to a sample that is enriched for strong results.
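Further: peak tail current of the secondary pulse compared with the same well before compound.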

The target in this assay is human ether-à-go-go-related gene (hERG) potassium channel (human, UniProt Q12809). In words: primary screen, population patch clamp on CHO cells stably expressing hERG; higher = less effect of the substance.
Chain of human ether-à-go-go-related gene (hERG) potassium channel (Q12809 whole entry, looked up): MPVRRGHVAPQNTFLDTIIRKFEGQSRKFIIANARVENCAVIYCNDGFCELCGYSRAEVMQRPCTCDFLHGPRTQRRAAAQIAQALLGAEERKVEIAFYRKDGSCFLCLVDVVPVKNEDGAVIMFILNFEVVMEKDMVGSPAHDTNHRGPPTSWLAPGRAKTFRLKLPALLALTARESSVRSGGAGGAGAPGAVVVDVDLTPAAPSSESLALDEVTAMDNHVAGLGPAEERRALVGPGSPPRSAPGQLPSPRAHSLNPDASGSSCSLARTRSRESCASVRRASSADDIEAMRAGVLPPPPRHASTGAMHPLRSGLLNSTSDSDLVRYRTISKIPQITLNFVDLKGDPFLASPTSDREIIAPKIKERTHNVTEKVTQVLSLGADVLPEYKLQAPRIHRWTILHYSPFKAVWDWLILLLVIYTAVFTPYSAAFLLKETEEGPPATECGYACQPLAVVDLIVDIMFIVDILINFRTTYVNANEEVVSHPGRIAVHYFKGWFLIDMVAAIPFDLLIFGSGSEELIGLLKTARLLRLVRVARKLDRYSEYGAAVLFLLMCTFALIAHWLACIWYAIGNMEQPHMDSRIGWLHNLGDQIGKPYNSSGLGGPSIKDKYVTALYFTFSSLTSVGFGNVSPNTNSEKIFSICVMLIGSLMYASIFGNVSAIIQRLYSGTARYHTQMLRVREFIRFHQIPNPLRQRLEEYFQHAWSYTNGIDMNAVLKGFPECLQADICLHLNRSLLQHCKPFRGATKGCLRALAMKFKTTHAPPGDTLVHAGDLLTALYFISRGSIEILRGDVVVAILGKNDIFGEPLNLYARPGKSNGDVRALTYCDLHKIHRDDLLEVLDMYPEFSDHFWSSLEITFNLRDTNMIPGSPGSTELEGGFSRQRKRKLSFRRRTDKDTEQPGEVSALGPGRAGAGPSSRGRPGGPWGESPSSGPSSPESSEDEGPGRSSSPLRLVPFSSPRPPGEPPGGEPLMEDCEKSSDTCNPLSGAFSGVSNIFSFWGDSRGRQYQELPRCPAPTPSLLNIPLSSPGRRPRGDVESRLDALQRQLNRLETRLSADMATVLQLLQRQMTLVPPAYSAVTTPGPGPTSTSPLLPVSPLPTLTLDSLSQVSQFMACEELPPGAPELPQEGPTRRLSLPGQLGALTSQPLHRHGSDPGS
As for `COc1ccc(C2=NS(=O)(=O)N(C)C(C(=O)Nc3ccc(OC)c(OC)c3)=C2)cc1`, the “hERG current change (%, negative = inhibition) at 10uM” value is -11.9%.
Then `C=CCOc1ccc(CN(C)CC(O)COc2cccc3ccccc23)cc1` (stereo not shown), with -23.2%; and `COC(=O)c1ccc(CN2CCCC(CCC(=O)NCc3ccc(C)o3)C2)cc1` (stereo not shown), with -67.5%; and `CCS(=O)(=O)c1ncc(Cl)c(C(=O)Nc2ccc(S(=O)(=O)N(C)c3ccccc3)cc2)n1`, with 15.5%.
Then `O=C(CCCNC(=O)c1ccc(Cl)cc1)Nc1ccc(F)c(S(=O)(=O)N2CCOCC2)c1`, with -33.6%; and `O=C(NC(=S)NC1CCSC1=O)c1cccs1` (stereo not shown), with 15.9%; and `COc1ccc(N=C2SC(C(=O)N3CCN(c4ccc([N+](=O)[O-])cc4)CC3)CC(=O)N2C)cc1` (stereo not shown), with -68.2%.
For `CC1CCN(CCCOc2ccc(Br)cc2Cl)CC1` the value was -72.8%; for `NC(=O)CSc1ncc(-c2ccc([N+](=O)[O-])cc2)[nH]1`, -14.6%; for `CC1CCN(c2nc3ccc(C(=O)NCCCN4CCCCC4)cc3s2)CC1`, -50%.
For the compound `Cc1ccc(N=C(N)N=C(N)N)cc1`, the “hERG current change (%, negative = inhibition) at 10uM” value worked out at 16.9%.
In the case of `Cc1noc(C(=O)N2CCN(c3ccccc3)CC2)c1Cl`, the “hERG current change (%, negative = inhibition) at 10uM” value was determined as 6.13%.
On to `Cc1ccc(NC2=NCCCS2)c(C)c1C`, for which the “hERG current change (%, negative = inhibition) at 10uM” value is reported as -11.5%.
Then `COc1ccc(-n2c(-c3ccco3)nc3c(cnn3-c3ccc(C)cc3)c2=O)cc1`, with 1.88%; and `Cc1ccccc1OCC(O)Cn1c(NCCN(C)C)nc2c1c(=O)n(C)c(=O)n2C` (stereo not shown), with -20.3%; and `CC(CCN1CCN(c2ccccc2)CC1)c1ccccc1.Cl` (stereo not shown), with -54.6%.
Then `Cc1ccc(NC(=O)CC2C(=O)NCCN2C(=O)c2ccc(F)cc2)cc1` (stereo not shown), with -26.3%.
As for `CCn1c(=N)n(CCOc2ccc(OC)cc2)c2ccccc21`, the “hERG current change (%, negative = inhibition) at 10uM” value is reported as -55.1%.
For `Cc1cccc(OC(C)C(=O)N2CCCN(C)CC2)c1C` (stereo not shown) the value was 1.75%; for `CCN1CCN(c2ccc(S(=O)(=O)N3CCCCC3)cc2NC(=O)c2cccc(F)c2)CC1`, -34.6%.
Then `O=S(=O)(c1ccc(F)cc1)N1CCN(c2nc(-c3ccc(F)cc3)cs2)CC1`, with -8.44%; and `CCOc1ncccc1C(=O)Nc1cccc(-c2nnc3n2CCCCC3)c1`, with -19.6%; and `CC(Oc1ccc(-c2ccccc2)c(F)c1)c1ccn(S(=O)(=O)c2ccc(Br)cc2)n1` (stereo not shown), with 7.43%.
With `Cc1cccc2sc(N3CCN(C(=O)c4cccs4)CC3)nc12`, the “hERG current change (%, negative = inhibition) at 10uM” value is on record as -9.51%.
For `CCn1cc(C(=O)NCc2cccc(F)c2)c(=O)c2cc(F)c(N3CCN(C(=O)c4ccco4)CC3)cc21` the value was -21%.
For `CCCCOc1ccc(C(=O)Nc2ccc(N3CCN(C)CC3)cc2)cc1` the value was -10.2%; for `O=C(O)CCC(=O)Nc1ccc(F)cc1`, 12.7%.
Regarding `Cc1ccc2c(cnn2C(=O)CCC(=O)NC2CCCC2)c1`, the “hERG current change (%, negative = inhibition) at 10uM” value is reported as -10.3%.
Consider `COc1ccc(CCN(C(=O)c2ccco2)C(C(=O)NC2CCCC2)c2ccncc2)cc1OC` (stereo not shown), for which the “hERG current change (%, negative = inhibition) at 10uM” value is -55%.
For `CCN1CCN(c2ccc(S(=O)(=O)N3CCCCC3)cc2NC(=O)COc2ccc(Cl)c(C)c2)CC1` the value was -34.5%.
For `COc1ccc(S(=O)(=O)Cc2ccc(C(=O)N3CCc4ccccc4C3)o2)cc1` the value was -59%; for `O=C(NCCCn1ccnc1)/C(=C\c1ccccc1F)NC(=O)c1ccccc1`, -75%; for `CCC1CSC(Nc2ccc(C(=O)/C=C/c3ccc(Br)cc3)cc2)=N1` (stereo not shown), 0.372%.
For `CCCCC1(C)NC(=S)N2N1C(=S)NC2(C)CCCC` (stereo not shown) the value was 15.1%; for `Cc1ccc2c(c1)c1nnc(SCC(=O)Nc3cccc(Cl)c3C)nc1n2CC(=O)O`, 19.6%.
With `Cc1ccc(CC(=O)N2CCN(c3ccc([N+](=O)[O-])cc3)CC2)cc1`, the “hERG current change (%, negative = inhibition) at 10uM” value is on record as -62.1%.
Then `C/C(=N\Nc1nc2ccccc2[nH]1)c1ccc(C)o1`, with -17.7%; and `CCOC(=O)C1(CCCc2ccccc2)CCN(C(=O)C(C)n2cncn2)CC1` (stereo not shown), with -29%.
Then `CCCN1CCC(=O)N([C@H](CSc2ccc(OC)cc2)CC(C)C)CC1`, with -70.8%; and `Cc1cc(C)n(CC(O)CN(c2cccc([N+](=O)[O-])c2)S(=O)(=O)c2ccccc2)n1` (stereo not shown), with 7.08%; and `COc1cccc(OCCn2cccc2/C=C2/C(=N)N3OC(C)=CC3=NC2=O)c1`, with -23.5%.
For `CCc1ccccc1NC(=O)c1ccccc1N1C(=O)C2C3C=CC(C3)C2C1=O` (stereo not shown) the value was 18.3%; for `O=C(NCCCn1ccnc1)/C(=C\c1cccnc1)NC(=O)c1cccc(Br)c1`, -0.509%; for `C=CCN1CC(C(=O)N2CCC(Cc3ccc(Cl)cc3)(C(=O)OCC)CC2)CC1=O` (stereo not shown), -72.4%.
On to `Cn1cc(CC(=O)NC2CCCCC2)c2ccccc21`, for which the “hERG current change (%, negative = inhibition) at 10uM” value is reported as 21.3%.
For `O=C(COC(=O)CCCN1C(=O)c2ccccc2C1=O)Nc1cc(Cl)cc(Cl)c1` the value was -3.11%; for `Cc1oc(-c2ccc(F)cc2F)nc1CN1C[C@@H]2C[C@@H](C1)c1cccc(=O)n1C2`, -74.4%.
For `CCn1c(SCc2ccc(Cl)cc2)nnc1-c1ccccc1` the value was -44.4%; for `Cc1cc(S(=O)(=O)N2CCc3ccccc3C2)ccc1F`, 7.2%; for `Cn1c(=O)c2c3c(sc2n2c(SCc4ccccc4)nnc12)CCCC3`, -9.93%.
In the case of `Cc1ccc(S(=O)(=O)NC2CCCC2)cc1C`, the “hERG current change (%, negative = inhibition) at 10uM” value is -9.68%.
Turning to `COc1ccc(NC(=O)C2CCCN2S(=O)(=O)c2cccc3cccnc23)c(OC)c1` (stereo not shown), the “hERG current change (%, negative = inhibition) at 10uM” value is listed as -6.73%.
For `Cc1ccc(C(=O)N/C(=C\c2ccco2)C(=O)NCCCn2ccnc2)cc1C` the value was -39.8%; for `CC1CC(C)CN(S(=O)(=O)N2CCCC(C(=O)NCCCN3CCOCC3)C2)C1` (stereo not shown), 19.1%; for `COc1cc(CNCCO)ccc1OCCc1ccccc1`, 6.61%.
For `CCN(CC)c1ccc(C=O)c(OC)c1` the value was -9.16%; for `N#CCCN1CCCc2cc(N=Nc3ccc(C(F)(F)F)cc3)ccc21`, 13.4%.
Regarding `CCOc1cc(C(=O)N2CCC(CC3CC(c4ccccc4)=NO3)(C(=O)NCc3ccc(OC)cc3)CC2)cc(OCC)c1OCC` (stereo not shown), the “hERG current change (%, negative = inhibition) at 10uM” value is on record as -8.88%.
For `Cc1ccccc1C(=O)NCCCn1ccnc1` the value was 18.3%.
For `Cc1cc2c(C)nc(Cc3ccccc3)nc2o1` the value was 14.7%; for `O=C(NCCN1CCOCC1)c1cccc(S(=O)(=O)Nc2ccc(F)cc2)c1`, -5.27%; for `O=C(CCc1nnc2ccc(NCCCN3CCCC3=O)nn12)NCc1ccccc1Cl`, -1.05%.
Then `CCOc1cccc(CNCCO)c1OCc1ccc(Cl)cc1.Cl`, with -53.2%.
On to `CCCN(Cc1nc(-c2ccc(Cl)cc2)no1)CC1CCCO1` (stereo not shown), for which the “hERG current change (%, negative = inhibition) at 10uM” value is on record as -8.15%.
Then `CCc1c(C)nc2ncnn2c1N1CCCC(C(=O)NCCc2ccc(OC)cc2)C1` (stereo not shown), with -19.6%; and `CC(C)Oc1ccc(S(=O)(=O)N2CCCCC2)cc1NC(=O)C1CSC2(C)CCC(=O)N12` (stereo not shown), with -20.9%; and `CSc1nsc(SCC(=O)Nc2nc3ccccc3s2)n1`, with 9.66%.
On to `COc1ccc(C(=O)N2CCN(c3ccc(NC(=O)c4cccnc4)cc3)CC2)cc1`, for which the “hERG current change (%, negative = inhibition) at 10uM” value is on record as -53.7%.
Then `Cl.OC(CN1C2=NCCCN2c2ccccc21)c1ccc(Cl)cc1` (stereo not shown), with -75.9%; and `COc1ccc(NC(=O)c2c(NC(=O)CCC(=O)O)sc(-c3ccccc3)c2C)cc1`, with 5.27%; and `OCC1(CCCc2ccccc2)CCN(Cc2ccc(F)cc2)CC1`, with -72.9%.
As to `Cc1ccc(-n2c(CC#N)n[nH]c2=S)c(C)c1`, the “hERG current change (%, negative = inhibition) at 10uM” value was 3.3%.
On to `O=C(OCC(=O)c1ccc(Cl)cc1Cl)c1cnccn1`, for which the “hERG current change (%, negative = inhibition) at 10uM” value was -58.3%.
`Cc1ccccc1OCCCCN1CCCCC1`: the “hERG current change (%, negative = inhibition) at 10uM” value is reported as 12.6%.
On to `Cc1cc(C)cc(NC(=O)[C@@H](NC(=O)c2ccco2)C(C)C)c1`, for which the “hERG current change (%, negative = inhibition) at 10uM” value was 5.62%.
Take `CSCC[C@H](NC(=O)NCc1cccs1)C(=O)O`: the “hERG current change (%, negative = inhibition) at 10uM” value was -10.4%.
Then `Cc1cc(C)n2c(Br)c(CN3CC4CC(C3)c3cccc(=O)n3C4)nc2n1` (stereo not shown), with 0.651%; and `CCC1CSC(Nc2ccc(C(=O)/C=C/c3cccc(C)c3)cc2)=N1` (stereo not shown), with 14.4%.
Then `CC(C)CCN1C(Nc2ccccc2)=NC[C@@H]1CC(C)C`, with -33.4%; and `Cc1cc(-c2nnc(SCC(=O)Nc3ccccc3F)n2N)n[nH]1`, with 13.8%; and `N#Cc1c(NC(=O)CCN2C(=O)c3ccccc3C2=O)oc(-c2ccccc2)c1-c1ccccc1`, with -11.7%.
For `Cc1cc([N+](=O)[O-])ccc1NCc1ccc2c(c1)OCCO2` the value was 5.37%; for `COc1ccc(-c2occ(C(=O)O)c2C(=O)O)cc1`, -3.07%; for `O=C(NCc1ccccc1F)c1cccc(S(=O)(=O)N2CCCCCC2)c1`, 7.87%.
For `Cn1nc(C(=O)NC2CCCCC2)c2c1-c1ccccc1SC2`, the “hERG current change (%, negative = inhibition) at 10uM” value is -3.08%.
Then `O=C(CN1CCC(n2nnc3cc(F)ccc32)CC1)Nc1ccccc1N1CCOCC1`, with -66.6%.
For `c1ccc(-c2onc(-c3ccco3)c2-c2ccc3c(c2)OCO3)cc1` the value was 2%; for `COc1cccc(CC(=O)OC(C)C(=O)Nc2ccc(Cl)cn2)c1` (stereo not shown), -23.9%; for `COc1ccc(C(=O)NNC(=O)C(=O)N2CCCCC2)cc1OC`, 59.5%.
`C=CCn1c(Cc2ccccc2)nc2c(cnn2-c2ccccc2)c1=O`: the “hERG current change (%, negative = inhibition) at 10uM” value is -34.8%.
As for `O=C(NCCNC(=O)c1ccccc1)c1ccccc1`, the “hERG current change (%, negative = inhibition) at 10uM” value was 2.89%.
For `CCOC(=O)c1ccccc1NC(=O)c1ccc2c(=O)n3c(nc2c1)CCCCC3` the value was -41.3%; for `C=C(C)COc1ccc(-c2nc(N)ncc2-c2ccc(Br)cc2)c(O)c1`, 23.6%.
Take `CCOC(=O)c1c(NC(=O)COC(=O)Cn2cnc3ccccc32)sc2c1CCC(C)C2` (stereo not shown): the “hERG current change (%, negative = inhibition) at 10uM” value is -3.78%.
For `Cc1cc(C(=O)Nc2ccc(F)cc2)c2ccccc2n1` the value was -0.679%; for `COc1ccc(Nc2cnn(-c3nc4ccccc4s3)c(=O)c2Cl)cc1`, -3.58%.
In the case of `Cc1cccc(CSc2nc3ccncc3n2CC(=O)Nc2cc(C)cc(C)c2)c1`, the “hERG current change (%, negative = inhibition) at 10uM” value was found to be 9.09%.
For `CCCc1cc(N2CCN(C(=O)c3ccco3)CC2)n2c(nc3ccccc32)c1C#N`, the “hERG current change (%, negative = inhibition) at 10uM” value is given as -56.1%.
Then `CC1CCN(C(=O)c2ccc(CSc3nc4ccncc4n3Cc3ccc(F)cc3)cc2)CC1`, with -46%; and `O=C(O)CNc1ncccc1[N+](=O)[O-]`, with -86.1%.

Source of the values: publication PMC4336329 (PLoS ONE, 2015).
